Molecules are shown by their SMILES. Results filed as inconclusive are left out. A number with no mark means an inactive call. Calls of active or inactive are those of the source. Calls follow the shape of the dose curve; as a rule, active = well fitted inhibition curve with a large enough effect; inconclusive = small, poorly fitted or top-dose-only effect; inactive = flat fitted curve, though single readings scatter.

Sequence of Lysine-specific demethylase 5B (Homo sapiens) (Q9UGL1 whole entry, looked up): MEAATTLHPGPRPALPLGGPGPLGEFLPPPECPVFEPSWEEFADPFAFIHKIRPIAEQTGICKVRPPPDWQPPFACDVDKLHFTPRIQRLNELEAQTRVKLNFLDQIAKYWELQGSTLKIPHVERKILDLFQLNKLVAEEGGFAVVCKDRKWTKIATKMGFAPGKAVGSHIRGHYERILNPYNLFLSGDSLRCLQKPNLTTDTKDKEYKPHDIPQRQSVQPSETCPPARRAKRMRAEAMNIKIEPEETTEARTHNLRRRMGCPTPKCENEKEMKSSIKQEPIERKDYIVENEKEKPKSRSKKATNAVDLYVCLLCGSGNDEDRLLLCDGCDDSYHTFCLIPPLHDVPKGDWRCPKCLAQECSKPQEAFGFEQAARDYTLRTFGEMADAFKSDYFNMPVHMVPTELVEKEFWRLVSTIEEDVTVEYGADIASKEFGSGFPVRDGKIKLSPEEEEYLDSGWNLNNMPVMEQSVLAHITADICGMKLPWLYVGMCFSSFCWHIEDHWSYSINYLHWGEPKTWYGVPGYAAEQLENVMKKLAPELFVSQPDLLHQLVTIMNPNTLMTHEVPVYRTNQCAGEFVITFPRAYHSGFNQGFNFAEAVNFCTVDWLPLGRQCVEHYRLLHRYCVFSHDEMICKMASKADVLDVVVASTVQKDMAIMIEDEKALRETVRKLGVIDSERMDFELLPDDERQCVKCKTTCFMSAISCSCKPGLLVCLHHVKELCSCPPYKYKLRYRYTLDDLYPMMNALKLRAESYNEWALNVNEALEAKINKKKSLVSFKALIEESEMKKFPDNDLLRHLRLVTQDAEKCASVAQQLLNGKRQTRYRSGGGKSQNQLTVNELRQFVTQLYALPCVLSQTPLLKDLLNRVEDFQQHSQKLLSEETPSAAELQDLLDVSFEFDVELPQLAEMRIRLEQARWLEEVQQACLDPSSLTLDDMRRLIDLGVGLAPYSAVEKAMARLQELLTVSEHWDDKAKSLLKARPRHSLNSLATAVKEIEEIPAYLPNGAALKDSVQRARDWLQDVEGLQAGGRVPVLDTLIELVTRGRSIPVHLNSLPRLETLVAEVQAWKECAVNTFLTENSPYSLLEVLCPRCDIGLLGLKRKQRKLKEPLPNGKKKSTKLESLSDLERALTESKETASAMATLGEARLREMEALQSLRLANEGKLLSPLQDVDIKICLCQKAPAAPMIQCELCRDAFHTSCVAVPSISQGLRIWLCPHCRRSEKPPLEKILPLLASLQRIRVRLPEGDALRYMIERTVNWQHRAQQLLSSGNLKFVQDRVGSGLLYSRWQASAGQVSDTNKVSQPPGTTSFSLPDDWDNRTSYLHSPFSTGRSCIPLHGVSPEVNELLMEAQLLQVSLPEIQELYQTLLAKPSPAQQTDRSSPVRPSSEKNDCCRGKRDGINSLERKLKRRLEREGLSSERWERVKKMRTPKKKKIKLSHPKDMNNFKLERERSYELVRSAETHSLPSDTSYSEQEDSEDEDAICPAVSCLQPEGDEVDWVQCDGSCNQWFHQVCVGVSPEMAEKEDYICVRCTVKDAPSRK

The test concerns the target Lysine-specific demethylase 5B (Homo sapiens) (UniProt Q9UGL1). Put plainly: Optimization screen for KDM5B Histone Demethylases FDH coupled qHTS against the LOPAC library (AID 1347166). Also: 0% is about no effect. Particulars: KDM5B demethylation, FDH-coupled NADH fluorescence (FDH is formaldehyde dehydrogenase); at 57.5 µM (top of the series). The method in brief: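 KDM5BDeltaAP (200nM final) preincubated 10 min with compound, then 12.5uM H3K4Me3, 25uM a-ketoglutarate, ascorbate, Fe(II), NAD+ and FDH added; 50mM HEPES pH 7.5, 0.01% Tween-20. NADH fluorescence (340/450 nm) change over 30 min, room temperature.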
For orientation: In qHTS, concentration-response curves come from the screen itself.
Consider `CCC(=O)N1CCN(C(=O)c2ccccc2)CC1`, for which the activity, negative = inhibition was 3.19%.
For the molecule `COc1cccc(OC)c1OCCNCC1CSc2ccccc2O1` (stereo not given), the activity, negative = inhibition is -14.1%.
Under `O[Si](CCCN1CCCCC1)(c1ccc(F)cc1)C1CCCCC1` (stereo not given) stands -4.4%; under `N=C(N)c1ccccc1`, -3.44%; under `C=C(C)C1CC=C(C(=O)O)CC1` (stereo not given), 1.54%.
Under `CN(C)CCCc1cc(C(=O)Nc2ccc(-c3ccncc3)cc2)ccc1O` stands -5.29%; under `COC(=O)C(C)(N)Cc1ccc(O)cc1` (stereo not given), -17.5%; under `CC(N)=O`, -7.02%.
Under `NCCCCN` stands -1.54%; under `Cn1c(=O)c2c(nc(/C=C/c3cccc(Cl)c3)n2C)n(C)c1=O`, -517% (active).
`CN1CC(O)C(O)C(O)C1CO` (stereo not given): the activity, negative = inhibition was -6.96%.
Under `Nc1ncnc2c1ncn2C1CCCC1` stands -3.1%.
The result for `CN1CCCC1CCOC(C)(c1ccccc1)c1ccc(Cl)cc1` (stereo not given) reads -0.721%.
Consider `CCCCC[C@H](CC(=O)NO)C(=O)N[C@H](C(=O)N1CCC[C@H]1CO)C(C)C`, for which the activity, negative = inhibition was 9.91%.
On to `COc1ccc2c(c1)c(CC(=O)O)c(C)n2Cc1ccc(Cl)cc1`, for which the activity, negative = inhibition is -5.89%.
Under `Nc1ccc(N2C(=O)c3ccccc3C2=O)c(Cl)c1` stands -4.03%.
Under `NCCC1CCCC(CCN)N1` (stereo not given) stands -5.63%; under `O=C(O)C1CCCNC1` (stereo not given), -0.313%; under `CCCn1c(=O)c2[nH]c(-c3ccc(S(=O)(=O)O)cc3)nc2n(CCC)c1=O`, 2090%.
As for `N=C(N)c1ccc(OCCCCCOc2ccc(C(=N)N)cc2)cc1` (tested in a mixture with another compound), the activity, negative = inhibition was -13.6%.
Under `COc1ccc(C(=O)NCc2cccnc2)cc1C(=O)NCc1cccnc1` stands -3.95%.
Under `CN1CCC2(CCN3CCc4c(oc5ccccc45)C3C2)N(C)C1=O` (stereo not given) stands -3.3%.
The result for `O=C(O)CCC(=O)N1CCCC1C(=O)O` (stereo not given) reads -3.62%; that for `N[C@@H](CCC(=O)N[C@H](CSN=O)C(=O)NCC(=O)O)C(=O)O`, -9.68%; that for `CC(=O)/C(C)=N/O`, -0.876%.
As to `OC[C@H]1O[C@@H](n2cnc3cncnc32)[C@H](O)[C@@H]1O`, the activity, negative = inhibition was -2.2%.
`O=C(O)/C(=C/c1c(C(=O)O)[nH]c2cc(Cl)cc(Cl)c12)c1ccccc1`: the activity, negative = inhibition is -2.54%.
Under `NC(N)=N[C@@H](CCC(=O)O)C(=O)O` stands -1.71%.
The result for `C[C@@H](NCCc1ccc(O)cc1)[C@@H](O)c1ccc(O)cc1` reads -4.75%.
The result for `N#CC(C#N)=C(N)/C(C#N)=C/c1ccc(O)cc1` reads -9.24%; that for `O=C(O)C1CN(CCCP(=O)(O)O)CCN1` (stereo not given), 0.457%; that for `CC(C)[C@@H]1CC[C@@H](C)C[C@@H]1P(=O)(c1ccccc1)c1ccccc1`, -4.33%.
Turning to `C=CC1(C)CC(=O)C2(O)C(C)(O1)C(OC(C)=O)C(O)C1C(C)(C)CCC(O)C12C` (stereo not given), the activity, negative = inhibition was -2.72%.
Under `COc1ccc(CCn2nnnc2C2(c3ccc(C)cc3)CC2)cc1` stands -4.62%.
The result for `CCCCCCCCCC[Si](C)(C)CCC(=O)NC(Cc1ccc(C)cc1)c1ccccc1` (stereo not given) reads -3.59%; that for `c1ccc2c(c1)CC(N1CCN(c3cccc4c3OCCO4)CC1)C2`, -5.51%; that for `N[C@H](C(=O)O)[C@H](Cc1ccccc1)C(=O)O`, -9.48%.
Consider `Nc1ncnc2c1nc(Br)n2C1OC2COP(=O)(O)O[C@@H]2C1O` (stereo not given in full), for which the activity, negative = inhibition was -2.56%.
`Nc1nc2c(nc(Br)n2C2OC3COP(=O)(O)O[C@@H]3C2O)c(=O)[nH]1` (stereo not given in full): the activity, negative = inhibition was -2.81%.
The result for `O=c1[nH]c2cc(Cl)ccc2c(O)c1-c1ccc(Oc2ccccc2)cc1` reads -28.1%.
